Screens: PubChem BioAssay, NMMLSC
Jurkat autofluor: autofluorescence counter-screen for VLA-4 integrin assays | Jurkat cells, compound autofluorescence, flow cytometry; stronger effect = higher value; 1 = vehicle-only cell background | fluorescence ratio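 (tested at 10 µM compound in the well)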 | 24,000 compounds, 0.61% hits | AID 576;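 active = fluorescence ratio above 2.44, which is 1 plus 3 SD of all ratios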;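 also: green fluorescence of cells measured with 488 nm excitation and 530 nm emission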
VLA-4 agonist: allosterically activates the human VLA-4 integrin; Jurkat cells, LDV-FITC binding, flow cytometry; activation, % at 10 µM (by protocol); 24,000 tested, under 10 active; AID 528;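 active = fluorescent ligand binding to cells raised by more than 40% of the manganese-induced maximum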
26S disassembly: blocks ATP-dependent breakdown of the yeast 26S proteasome; anti-FLAG beads, GFP-proteasome disassembly, flow cytometry; inhibition of disassembly, % (no concentration beside the values); 24,000 compounds, 0.2% hits;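 active = inhibition of disassembly above about 33%, limit read from the data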;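 also: higher percent means more bead fluorescence retained so stronger block of disassembly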
VLA-4 antagonist: inhibition of LDV-FITC ligand binding to human VLA-4 integrin; P13612; Jurkat cells, LDV-FITC binding with Mn2+, flow cytometry; 100% = Mn2+-driven binding gain fully reversed; inhibition, % at 10 µM (by protocol); 24,000 compounds, 0.2% hits;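 active = inhibition above 50%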
Hits are given with their value; – = inactive. Sampled rows, rich in hits. Any-hit rate of the full collection: about 0.96%.

SMILES	Jurkat autofluor	VLA-4 agonist	26S disassembly	VLA-4 antagonist
O=C(c1cc(-c2cccnc2)nc2ccccc12)N1CCC2(CC1)OCCO2	–	–	–	–
O=c1c2ccccc2[se]n1-c1ccccc1	–	40.0	–	–
